Data taken from PubChem BioAssay (NCATS).
A number with no mark means an inactive call. Records with an inconclusive call do not appear. Active and inactive are the calls of the source. Unless noted, the call rests on the fitted dose curve; in most records, active means well fitted curve in the direction sought with a large enough effect; inconclusive means small, poorly fitted or top-dose-only effect, or another doubt; inactive means no such curve, though single readings can be large; an effect the other way counts as inactive or inconclusive.

Legend:
[1] = molecular target: 3',5'-cyclic-AMP phosphodiesterase 4B (Homo sapiens) (UniProt Q07343); assay: qHTS Assay for Inhibitors of PDE-IV (AID 607; active means well fitted activation curve with a large enough effect in the main read-out, with a control signal flat, not every such curve was filed as active; further: % of control where 0% means no effect); conditions: HEK293 ACTOne CNG channel cells, membrane potential fluorescence; series mostly up to 22.9 µM
How it was run: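 The readout is membrane depolarisation from a cAMP-sensing CNG channel, detected with a potential dye at ex 535/em 590. Cells were HEK293-derived (endogenous PDE-IV) at 1000 cells/well, titrated up to 22.9 uM final.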

[2] = Cellular Toxicity (caspase-3) HepG2 (AID 654); conditions: HepG2 caspase-3 activation, luminescence, 0% = DMSO only, 100% = tamoxifen; series mostly up to 92.2 µM;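 further: cells exposed to compound for 16 hours before reading; 0% = DMSO alone and 100% = caspase signal from 100 µM tamoxifen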
How it was run: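 Concentration-response AC50 values reflect caspase-3/7 induction in HepG2 cells after 16 hours of compound exposure, quantified by luminescence from liberated aminoluciferin and referenced to 100 uM tamoxifen as full stimulation.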

[3] = Cellular Toxicity (caspase-3) Jurkat (AID 655); conditions: Jurkat caspase-3 activation, luminescence, DMSO = 0%, tamoxifen = 100%; at 92.2 µM (top of the series);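 further: cells exposed to compound for 16 h at 37 °C before reading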
How it was run: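 Jurkat cells (5000/well) in complete medium exposed 16 h at 37 C; caspase-3/7 activity read by Caspase-Glo luminescence after 20 min at room temperature. Normalized to DMSO and 100 uM tamoxifen; AC50 from Hill fits.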

[4] = Cellular Toxicity (caspase-3) HUV-EC-C (AID 656); conditions: HUV-EC-C cells, caspase-3 activation (apoptosis), vehicle = 0, 100 µM tamoxifen = 100%; series mostly up to 92.2 µM
How it was run: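 HUV-EC-C cells (1000/well) in complete medium, compound-treated 16 h at 37 °C; caspase-3/7 activity read by Caspase-Glo 3/7 luminescence. Normalized to DMSO (basal) and 100 uM tamoxifen (100%); AC50 from Hill-equation concentration-response fits.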

[5] = Cellular Toxicity (caspase-3) SHSY5Y (AID 657); conditions: SH-SY5Y caspase-3 activation, DMSO zero, 10 µM staurosporine = 100%; series mostly up to 91.7 µM
How it was run: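 SH-SY5Y human neuroblastoma cells, 1500/well, exposed to compound for 16 hours at 37 °C in complete medium. Caspase-3/7 activity read by Caspase-Glo luminescence after 1 hr at room temperature, normalized to DMSO and 10 uM staurosporine; AC50 from Hill fit.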

[6] = Cellular Toxicity (caspase-3) BJ (AID 658); conditions: BJ fibroblasts, luminescence, normalized: DMSO 0%, staurosporine 100%; series mostly up to 91.7 µM
How it was run: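 Caspase-Glo 3/7 luminescence, read 1 hr after reagent at room temperature, in normal BJ fibroblasts exposed 16 hours at 37 °C. AC50 values from Hill-equation concentration-response, scaled between DMSO basal and 10 uM staurosporine as 100%.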

[7] = Cellular Toxicity (caspase-3) MRC-5 (AID 659); conditions: MRC-5 cells, luminescence, normalized: DMSO 0%, 10 µM staurosporine 100%; series mostly up to 91.7 µM
How it was run: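 Luminescent Caspase-Glo 3/7 read-out (1 h, room temperature) after a 16 h, 37 °C compound exposure of MRC-5 lung fibroblasts at 1500 cells/well. Concentration-response AC50 from Hill equation; 0% DMSO, 100% 10 uM staurosporine.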

[8] = Cellular Toxicity (caspase-3) Mesangial (AID 660); conditions: mesangial cells, normalized: DMSO 0%, 100 µM tamoxifen 100%; series mostly up to 91.7 µM;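 further: cells exposed to compound for 16 h before the caspase read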
How it was run: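 AC50 values come from Hill-equation fits of caspase 3/7 activation, measured as Caspase-Glo luminescence in human glomerular mesangial cells exposed to compound for 16 h at 37 °C; 100% set by 100 uM tamoxifen.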

[9] = Cellular Toxicity (caspase-3) SK-N-SH (AID 661); conditions: SK-N-SH caspase-3 activation, qHTS, DMSO as zero, staurosporine as full; series mostly up to 91.7 µM
How it was run: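 Apoptosis readout in SK-N-SH neuroblastoma: Caspase-Glo 3/7 luminescence following 16 hr treatment in complete culture medium. Normalization used DMSO and 10 uM staurosporine controls.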

[10] = Cellular Toxicity (caspase-3) Hek293 (AID 664); conditions: HEK293 caspase-3 activation, DMSO = 0%, 100 µM tamoxifen = 100%; series mostly up to 92.2 µM;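 further: cells exposed to compound for 16 h at 37 °C before readout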
How it was run: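 Apoptosis readout: Caspase-Glo 3/7 signal in human HEK293 cells following 16-hour compound incubation. Responses scaled between DMSO baseline and 100 uM tamoxifen.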

Sequence of 3',5'-cyclic-AMP phosphodiesterase 4B (Homo sapiens) (Q07343 whole entry, looked up): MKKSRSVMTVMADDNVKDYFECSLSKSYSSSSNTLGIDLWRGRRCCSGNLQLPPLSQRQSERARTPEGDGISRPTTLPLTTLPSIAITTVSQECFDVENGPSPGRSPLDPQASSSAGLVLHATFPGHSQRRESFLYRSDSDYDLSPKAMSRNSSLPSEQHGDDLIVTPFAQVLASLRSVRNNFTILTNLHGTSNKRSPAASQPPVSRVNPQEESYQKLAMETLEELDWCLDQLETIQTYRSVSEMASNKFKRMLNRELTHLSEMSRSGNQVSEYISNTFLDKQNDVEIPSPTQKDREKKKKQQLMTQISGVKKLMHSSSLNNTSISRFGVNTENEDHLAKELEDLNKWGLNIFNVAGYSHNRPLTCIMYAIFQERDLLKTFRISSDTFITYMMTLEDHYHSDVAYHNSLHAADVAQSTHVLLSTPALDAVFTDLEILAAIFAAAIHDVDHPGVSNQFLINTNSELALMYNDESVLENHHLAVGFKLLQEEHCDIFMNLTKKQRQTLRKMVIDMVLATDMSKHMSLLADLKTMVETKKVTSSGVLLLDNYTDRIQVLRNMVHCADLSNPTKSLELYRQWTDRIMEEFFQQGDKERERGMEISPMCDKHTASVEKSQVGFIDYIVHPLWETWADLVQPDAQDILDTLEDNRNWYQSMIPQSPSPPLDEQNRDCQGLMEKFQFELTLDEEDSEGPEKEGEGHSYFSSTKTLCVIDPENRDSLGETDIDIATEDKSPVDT

Compound | outcome [1] | outcome [2] | caspase-3 activation [3] | outcome [4] | outcome [5] | outcome [6] | outcome [7] | outcome [8] | outcome [9] | outcome [10]
CCOC(=O)c1ccc(N)cc1 | inactive |  |  |  |  |  |  |  |  | 
CCN(CC)CCNc1ccc(CO)c2sc3ccccc3c(=O)c12 | inactive |  |  |  |  |  |  |  |  | 
CCOc1ccc(NC(C)=O)cc1 | inactive | inactive | -0.173% | inactive | inactive | inactive | inactive | inactive | inactive | inactive
O=C1C(O)=C(O)C(=O)C(O)=C1O | inactive |  |  |  |  |  |  |  |  | 
C/C=C/c1ccc(O)c(OC)c1 |  | inactive | 1.5% | inactive | inactive | inactive | inactive | inactive | inactive | inactive
CCN(CC)CCNC(=O)COc1ccc(OC)cc1 | inactive |  |  |  |  |  |  |  |  | 
C=C[C@H]1CN2CC[C@H]1C[C@@H]2[C@@H](O)c1ccnc2ccc(OC)cc12 |  | inactive |  | inactive | inactive | inactive | inactive | inactive | inactive | inactive
C[N+]1(C)CCC(=C(c2ccccc2)c2ccccc2)CC1 | inactive |  |  |  |  |  |  |  |  | 
OC[C@H]1O[C@@H]2O[C@H]3[C@H](O)[C@@H](O)[C@@H](O[C@H]4[C@H](O)[C@@H](O)[C@@H](O[C@H]5[C@H](O)[C@@H](O)[C@@H](O[C@H]6[C@H](O)[C@@H](O)[C@@H](O[C@H]7[C@H](O)[C@@H](O)[C@@H](O[C@H]8[C@H](O)[C@@H](O)[C@@H](O[C@H]1[C@H](O)[C@H]2O)O[C@@H]8CO)O[C@@H]7CO)O[C@@H]6CO)O[C@@H]5CO)O[C@@H]4CO)O[C@@H]3CO |  | inactive | 1.07% | inactive | inactive | inactive | inactive | inactive | inactive | inactive
NCCNc1cccc2ccccc12 |  | inactive | 6.22% | inactive | inactive | inactive | inactive | inactive | inactive | inactive
COc1ccc(C(=O)c2ccccc2)c(O)c1 | inactive | inactive | 25.4% | inactive | inactive | inactive | inactive | inactive | inactive | inactive
Nc1ccc(C(=O)NCC(=O)O)cc1 | inactive |  |  |  |  |  |  |  |  | 
CCCN(CCC)S(=O)(=O)c1ccc(C(=O)O)cc1 | inactive | inactive | 1.65% | inactive | inactive | inactive | inactive | inactive | inactive | inactive
CCCCC(CC)COC(=O)c1ccc(N(C)C)cc1 (stereo not given) |  | inactive | 1.94% | inactive | inactive | inactive | inactive | inactive | inactive | inactive
c1ccc(CC2=NCCN2)cc1 | inactive |  |  |  |  |  |  |  |  | 
COc1cc([C@H]2Oc3cc([C@H]4Oc5cc(O)cc(O)c5C(=O)[C@@H]4O)ccc3O[C@@H]2CO)ccc1O |  | inactive | 7.36% | inactive | inactive | inactive | inactive | inactive | inactive | inactive
O=C(O)CCc1nc2ccccc2[nH]1 | inactive |  |  |  |  |  |  |  |  | 
CC(C)(C)NC[C@H](O)COc1cccc2c1CCCC2=O | inactive |  |  |  |  |  |  |  |  | 
Oc1ccc(Cl)cc1Cc1cc(Cl)ccc1O |  |  | 86% (active) | inactive | inactive | inactive | inactive | inactive | inactive | 
Oc1c(Cl)cc(Cl)c(Cl)c1Cc1c(O)c(Cl)cc(Cl)c1Cl |  | inactive |  | inactive | inactive | inactive | inactive | inactive | inactive | inactive
CN1CCC[C@@H]1CCO[C@](C)(c1ccccc1)c1ccc(Cl)cc1 | inactive |  |  |  |  |  |  |  |  | 
CCOc1ccccc1C(N)=O |  | inactive | -0.33% | inactive | inactive | inactive | inactive | inactive | inactive | inactive
COc1ccc(C(Cl)=C(c2ccc(OC)cc2)c2ccc(OC)cc2)cc1 |  | inactive | 2.72% | inactive | inactive | inactive | inactive | inactive | inactive | inactive
NC(=O)c1ccccc1O |  | inactive | -0.838% | inactive | inactive | inactive | inactive | inactive | inactive | inactive
O=C(O)c1ccc(S(=O)(=O)N(Cl)Cl)cc1 |  | inactive | 0.943% | inactive | inactive | inactive | inactive | inactive | inactive | inactive
N=C(N)N1CCc2ccccc2C1 | inactive |  |  |  |  |  |  |  |  | 
